# A549 viability = A549 cytotoxicity, counter-screen for Nrf2 inhibitors. A549 ARE-Fluc cells, CellTiter-Fluor viability, 18-24 h. hit rate 0.16% among 390,000. Potency, µM (titrated, usually from 46 µM), without a hit: at the highest dose activity change, negative = cytotoxicity, most hits filed as inhibitors; also: potency is read from the fitted curve at half-maximal effect; % is scaled to controls: 0 for no effect and ±100 for the full control effect
#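 A549 ARE_Fluc cells in 5% FBS OPTI-MEM were exposed to compounds in concentration-response for 18-24 h at 37 deg C. Viability was read by CellTiter-Fluor fluorescence (Ex 405/Em 525) after 30 min, before the luciferase read.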
# IL-2 act = activates IL-2 in a cell-based reporter assay. IL-2 activation reporter assay, cell-based qHTS; stimulated with anti-CD3/CD4/CD28 beads; in transgenic mouse T cells. hit rate 0.065% among 360,000. activation, % (series mostly up to about 46 µM). AID 652025; in the data active = activation above about 50%; inconclusive = mostly about 30% to 49%; also: 0% is about no effect
#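 Unstimulated transgenic mouse T cells; 60-min compound exposure; bead-based TCR/CD4/CD28 stimulation; 18 h culture, 37 degrees C; dual fluorescence (EGFP, DsRed) plate cytometry.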
# Nrf2 activator = Nrf2 pathway activation. AREc32 ARE-luciferase reporter (MCF7-derived line), luminescence, 24 h. Potency, µM (doses to about 46.1 µM), without a hit: at the top dose activation, most hits filed as activators. hit rate 0.31% among 410,000; also: potency is read from the fitted curve at half-maximal effect; % of control where 0% means no effect; nearly all actives have a fitted effect of over 65% in size
#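 Cells of the AREc32 ARE-luciferase line are plated in OPTI-MEM containing 5% FBS and left overnight at 37 deg C. Compounds are pinned in, incubation continues 24 hr, and firefly luciferase signal is then measured.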
# Nrf2 inh = blocks Nrf2 signaling | A549 ARE-Fluc reporter, luciferase luminescence, 18-24 h | Potency, µM (series often up to 46 µM), for the others: at the highest dose activity change, negative = inhibition, hits mostly inhibitors | hit rate 2.1% among 360,000; also: potency is read from the fitted curve at half-maximal effect; % is scaled to controls: 0 for no effect and ±100 for the full control effect; nearly all actives have a fitted effect of over 60% in size
#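 In this cell-based qHTS, ARE-driven firefly luciferase in A549 cells reports Nrf2 activity; the luminescent signal after BugLite lysis is the measured value, with a prior CellTiter-Fluor read for cell health.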
# * hit, by the source's call; ? = inconclusive; nt = no result shown. A selection: hits, their analogues and other compounds. The true share with any hit is near 2.3%. Unless noted, calls follow the shape of the dose curve; as a rule, active = well fitted curve in the direction sought with a large enough effect; inconclusive = small, poorly fitted or top-dose-only effect, or another doubt; inactive = no such curve, though single readings can be large; an effect the other way counts as inactive or inconclusive.
SMILES,A549 viability,IL-2 act,Nrf2 activator,Nrf2 inh
O=C(CCCN1C(=O)/C(=C/c2ccccc2Cl)SC1=S)Nc1ccccn1,-23.3%,2.6,0.6%,20.6µM*
CN(c1ccccc1)S(=O)(=O)c1ccc(NC(=O)c2ccc(-c3ccccc3)cc2)cc1,-21.5%,-4.1,-0.3%,14.6µM*
Cc1ccc(S(=O)(=O)c2nc(-c3ccccc3F)oc2N2CCCCC2)cc1,13.4%,nt,0.2%,4.2%
O=C(Nc1ccc2oc(-c3ccncc3)nc2c1)c1ccc2c(c1)OCCO2,0.8%,3.5,-0.4%,?
CCOC(=O)c1c(Oc2ccc(C(C)=O)cc2)nnc(-c2ccccc2)c1-c1ccccc1,-0.8%,nt,3.8%,?
CN(Cc1ccc(OC(F)F)cc1)C(=O)/C=C/c1ccc(S(=O)(=O)N2CCOCC2)cc1,0.2%,-0.8,2.4%,23.1µM*
O=C(NCc1ccc(F)cc1)c1cc(-c2ccc(Cl)cc2)n[nH]1,-1.5%,nt,0.4%,?
Cc1cc(C)c(NC(=O)Cn2c(=O)n(Cc3ccc(C(=O)NCc4ccco4)cc3)c(=O)c3sccc32)c(C)c1,-17.7%,nt,0.2%,?
O=C(NCc1ccccc1)Nc1ncnc2c1C(c1ccccc1)c1c(ccc3ccccc13)O2 (stereo not given),0.9%,nt,nt,6.3%
CN1C(=O)C2(OCC(COc3ccc(Cl)cc3)O2)c2ccccc21 (stereo not given),-10.3%,-0.2,0.7%,18.4µM*
CN(C(=O)c1cccc(NC(=O)Cc2ccc(NC(=O)C3CCCN(C(=O)CCc4ccccc4)C3)cc2)c1)C1CCC1 (stereo not given),-12.6%,-0.3,3.8%,16.4µM*
O=c1[nH]c(CSc2nc3ccccc3[nH]2)nc2c1cnn2-c1ccccc1,-23.7%,3.0,-0.2%,14.6µM*
CN(C(=O)c1cccc(NC(=O)Cc2ccc(NC(=O)C3CCCN(C(=O)CCc4ccccc4)C3)cc2)c1)C1CCCC1 (stereo not given),?,-0.6,4.3%,20.6µM*
CC1=CC(=O)C(Sc2ccc(C)cc2)=CC1=O,nt,-4.4,12.6µM*,nt
Cc1ccc(Nc2nc(NCc3ccco3)nc3nccnc23)c(C)c1,-0.4%,nt,nt,4.6%
CCC(=O)Nc1ccc2ccccc2c1,-0.7%,3.9,-0.2%,9.9%
COc1cccc(Cl)c1NC(=O)N1CCN(c2ccnc3cc(Cl)ccc23)CC1,-25.0%,1.5,5.0%,23.1µM*
Cn1nnnc1Sc1ncnc2scc(-c3ccc(Cl)cc3)c12,?,-0.7,-2.0%,?
COc1ccc(-c2nnc3c4ccccc4c(-c4ccccc4)nn23)cc1,-2.1%,nt,-0.4%,4.6%
Cc1noc(C)c1-c1ccc2ncnc(NCc3ccc(C(F)(F)F)o3)c2c1,1.8%,nt,nt,?
CC(=O)N/C(=C\c1ccccc1)C(=O)OCc1cccc(S(=O)(=O)N(C)C)c1,-3.8%,-0.6,2.5%,23.1µM*
COc1ccc(N2CCN(C(CNC(=O)C(=O)NCc3ccc(F)cc3)c3cccnc3)CC2)cc1 (stereo not given),?,nt,0.3%,-22.9%
CCOc1ccc(-n2nc3ccc(NC(=O)COc4ccccc4)cc3n2)cc1,0.5%,nt,-1.4%,11.4%
Clc1ccc2nc(-c3ccco3)c(Cc3ccsc3)n2c1,nt,-0.6,11.2µM*,nt
O=C(C1CCCN(c2ncnc3c2nc2n3CCCCC2)C1)N1CCN(c2cccc(Cl)c2)CC1 (stereo not given),2.4%,1.1,-2.3%,3.8%
SMILES,A549 viability,IL-2 act,Nrf2 activator,Nrf2 inh
O=C(Cc1ccccc1)Nc1sc2c(c1C(=O)Nc1ccc(Cl)cc1)CCOC2,-2.1%,nt,nt,-20.2%
COc1ccc(/C=C\c2onc(C)c2S(=O)(=O)N2CCC(C(=O)Nc3ccc(Cl)cc3)CC2)cc1,-3.1%,nt,-1.1%,-1.3%
CCOc1ccc(-n2c(C)cc(/C=C3/C(=N)N4C(=NC3=O)SN=C4S(C)(=O)=O)c2C)cc1,?,0.6,-0.5%,4.61µM*
Cc1cccc(OC(=O)c2cc(-c3ccc4c(c3)OCCO4)on2)c1C,1.0%,nt,0.2%,?
CN=c1scc(-c2ccc(F)cc2)n1/N=C/c1ccc(O)c(O)c1,-16.2%,-0.6,17.8%,20.6µM*
Cc1c(OC(C)C(=O)NCc2ccncc2)ccc2c3c(c(=O)oc12)CCCC3 (stereo not given),-1.4%,-4.4,0.2%,23.1µM*
Cc1sc(NC(=O)c2cccs2)c(C(N)=O)c1C,3.3%,0.6,10µM*,?
Nc1nc(Cl)cc(N2CCCC2)n1,-2.2%,-0.5,-1.0%,?
CC1CN(S(=O)(=O)c2cccc(C(=O)N=c3sccn3C)c2)CC(C)O1 (stereo not given),-17.6%,-0.4,2.7%,11.6µM*
Cc1ccc(S(=O)(=O)c2c(N)n(Cc3ccco3)c3nc4ccccc4nc23)cc1,nt,1.3,3.3%,18.4µM*
CN(c1ccccc1)S(=O)(=O)c1ccc(C(=O)Nc2nnc(-c3ccc(F)cc3)o2)cc1,-15.3%,-0.1,0.0%,23.1µM*
O=[N+]([O-])c1cc(S(=O)(=O)Nc2ccccc2)ccc1Nc1ccccc1,?,0.2,7.1%,25.9µM*
Cn1nnnc1SCCNCc1ccccc1OCc1ccc(Cl)cc1Cl,-0.9%,nt,-5.0%,11.6µM*
COc1ccc(OCCn2nnc3sc4c(c3c2=O)CCCC4)cc1,3.6%,nt,-0.2%,?
C=C1[C@@H](O)[C@@H]2O[C@]3(CC[C@H](/C=C/[C@@H](C)[C@@H]4CC(C)=CC5(O[C@H](C[C@@](C)(O)C(=O)OC)CC[C@H]5O)O4)O3)CC[C@H]2O[C@@H]1[C@@H](O)C[C@H](C)[C@H]1OC2(CCCCO2)CC[C@H]1C (stereo not given in full),?,0.4,-2.5%,0.092µM*
CC(Oc1cccc(Cl)c1)C(=O)Nc1nc(-c2ccccn2)cs1 (stereo not given),?,-3.2,?,16.4µM*
CN(C(=O)c1ccc(NC(=O)Cc2cccc(NC(=O)C3CCCN(C(=O)C4CCCC4)C3)c2)cc1)C1CCCC1 (stereo not given),-10.9%,-0.5,4.8%,18.4µM*
O=C1NC(=Nc2ccccc2)S/C1=C\C=C\c1ccco1,?,3.6,7.08µM*,10.3%
CCOC(=O)c1ccc(N/C=C/C(=O)c2ccccc2)cc1,-22.3%,-0.5,5.4%,?
Cc1cccc(N=C2NC(=O)/C(=C/C=C/c3ccco3)S2)c1C,?,-0.8,?,-5.6%
O=C(CN1C(=O)C2(SCC(=O)N2c2ccccc2)c2ccccc21)Nc1ccccc1C(F)(F)F (stereo not given),2.3%,nt,0.4%,-16.4%
Cc1nc(SCC(=O)NCC2COc3ccccc3O2)c2c(C)c(C)sc2n1 (stereo not given),0.8%,-0.5,0.0%,20.6µM*
Nc1ncccc1OCc1cccc(C(F)(F)F)c1,?,-1.8,0.2%,16.4µM*
CCC(=O)NC(c1ccc(Br)o1)c1cc(Cl)c2cccnc2c1O (stereo not given),-14.7%,nt,nt,?
COc1ccc(NC(=O)c2ccc3c(c2)CCN3S(=O)(=O)c2ccc(C)cc2)cc1Cl,-0.2%,nt,0.0%,-0.7%
COC(=O)C(C)N(C(=O)c1cccc(Cl)c1)c1c(C)cccc1C (stereo not given),2.8%,0.5,-0.3%,-9.8%
CCOC(=O)C1=C(CN(CC)Cc2ccccc2)NC(=O)NC1c1ccc(OC(C)C)cc1 (stereo not given),?,nt,0.3%,18.4µM*
Cc1ccc(NC(=O)C2CCN(S(=O)(=O)c3ccc4c(c3)NC(=O)C(C)S4)CC2)c(Cl)c1 (stereo not given),-17.2%,-0.3,4.0%,23.1µM*

# Source: PubChem BioAssay (National Center for Advancing Translational Sciences (NCATS))
